The full ranking holds about 33,000 sequences; the median of “E-score (-0.5 to 0.5)” is about -0.011, and the highest 2% start at about 0.28. The sample as a whole holds a higher share of the highest values than the screen did.
Biological target: T1, Gcr1 (UniProt P07261)
T1 sequence: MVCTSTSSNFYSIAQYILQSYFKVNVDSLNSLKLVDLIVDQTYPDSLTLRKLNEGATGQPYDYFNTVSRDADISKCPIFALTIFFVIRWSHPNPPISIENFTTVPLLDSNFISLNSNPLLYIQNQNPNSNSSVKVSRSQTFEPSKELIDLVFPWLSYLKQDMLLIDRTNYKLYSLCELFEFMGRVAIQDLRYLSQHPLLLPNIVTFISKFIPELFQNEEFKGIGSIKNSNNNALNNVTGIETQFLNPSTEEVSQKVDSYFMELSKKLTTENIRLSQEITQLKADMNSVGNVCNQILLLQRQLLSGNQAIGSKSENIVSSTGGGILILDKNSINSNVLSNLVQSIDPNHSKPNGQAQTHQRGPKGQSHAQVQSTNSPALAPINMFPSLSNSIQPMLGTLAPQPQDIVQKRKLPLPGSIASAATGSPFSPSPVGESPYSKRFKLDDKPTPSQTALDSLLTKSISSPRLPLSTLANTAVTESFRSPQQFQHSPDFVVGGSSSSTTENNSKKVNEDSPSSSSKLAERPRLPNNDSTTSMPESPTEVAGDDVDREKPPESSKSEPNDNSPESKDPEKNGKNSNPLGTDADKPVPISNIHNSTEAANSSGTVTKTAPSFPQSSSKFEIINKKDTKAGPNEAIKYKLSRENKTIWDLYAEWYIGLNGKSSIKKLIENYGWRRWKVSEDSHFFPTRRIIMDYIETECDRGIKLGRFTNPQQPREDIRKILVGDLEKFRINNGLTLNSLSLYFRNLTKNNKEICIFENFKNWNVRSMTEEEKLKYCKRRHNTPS
Test: PBM E-score (8-mer binding enrichment) (E-score (-0.5 to 0.5)); higher = stronger / more preferred TF binding
Conditions: protein concentration: 100 nM; construct: GST-full length
Protocol: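 Universal 'all 10-mer' protein binding microarrays (Agilent AMADID 015681) probed with GST-tagged S. cerevisiae TFs (full-length or DBD) made by in vitro transcription/translation (PURExpress), about 100-200 nM. Bound TF was detected with fluorescent anti-GST. Each ungapped 8-mer (which stands for itself and its reverse complement) is scored by the PBM enrichment score (E-score), a modified Wilcoxon-Mann-Whitney statistic from -0.5 to +0.5, computed with the Universal PBM Analysis Suite. Scale: above 0.35 generally sequence-specific binding.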

| Sequence | PBM E-score |
| --- | --- |
| AAGCACCA | 0.0436 |
| AAAGGGTG | -0.0719 |
| CGGCACCG | 0.143 |
| GGCGCCCA | 0.398 |
| AGCTTCGC | 0.173 |
| AACTTCGG | -0.0312 |
| GGGGAGCA | -0.103 |
| CAGCTGCC | 0.352 |
| ATCGTGGC | -0.103 |
| CTAGTGGC | 0.106 |
| CATGCGTC | -0.0513 |
| CACTGTAG | -0.115 |
| AACGTCCT | 0.043 |
| AACGTCCC | -0.159 |
| GGTTTGAC | 0.0178 |
| AAAGAATA | -0.0583 |
| CCACAATA | 0.3 |
| CCACTAGG | 0.287 |
| AATGCTCT | -0.112 |
| ACTTTCAC | 0.0906 |
| TCGGTGAA | -0.0389 |
| ATCCACTA | 0.369 |
| ACACGAAT | 0.319 |
| CAGCAGCA | 0.00017 |
| CCACTACA | 0.194 |

| Sequence | PBM E-score |
| --- | --- |
| CAAGCTAA | -0.177 |
| ATTAAGGG | 0.0551 |
| GCGTCCCA | 0.282 |
| GGGATCAC | -0.137 |
| CGGATCCA | 0.235 |
| CGAAATAG | 0.131 |
| ACCCGCCC | -0.135 |
| AGATTGTA | -0.193 |
| AGGACGAG | -0.073 |
| AAGTGGCA | 0.238 |
| GAAGCTCA | 0.224 |
| ATAGTAAG | -0.0276 |
| CACGCCGC | 0.151 |
| GGACCGAA | 0.0294 |
| GAGGTTCC | 0.269 |
| CCGGAAGG | 0.0607 |
| GTGGGGTA | 0.286 |
| GCGTCCCC | 0.304 |
| ATTTTAGG | 0.249 |
| ACTTGACT | -0.0523 |
| AAATTTTA | 0.126 |
| TAACTGGA | 0.225 |
| CCGGGACA | -0.0293 |
| GCGTCCAC | 0.339 |
| AGGCGCTA | 0.0978 |

| Sequence | PBM E-score |
| --- | --- |
| CCCGGGAC | 0.21 |
| CAGGACGC | 0.412 |
| TCGCCGCA | 0.0198 |
| GGCGGGAA | 0.0372 |
| AAGAAGCG | 0.0955 |
| GCCTCCAC | -0.0325 |
| ATGCAAAC | 0.115 |
| TGTTCAAA | -0.014 |
| GAAGACGA | 0.198 |
| CGAATCTA | 0.122 |
| AATCTGGC | 0.0826 |
| CAGGAACA | -0.125 |
| GCATCTCA | 0.139 |
| ATTTGGGG | 0.23 |
| CGAAACAC | 0.13 |
| CATACTGG | 0.209 |
| CTGATCTC | -0.125 |
| ACCACAAA | 0.236 |
| ATCTTCGC | -0.0394 |
| CCATCCAA | -0.121 |
| ATGGATCC | 0.278 |
| ACTGGACT | 0.134 |
| GCGCAGCA | -0.0801 |
| GGGGACCC | 0.291 |
| AATGGAAT | 0.301 |

| Sequence | PBM E-score |
| --- | --- |
| CCATGCCG | -0.2 |
| CTAAACGC | 0.0998 |
| CATTCGGA | 0.00656 |
| GACCATAC | 0.159 |
| ACTGGACA | 0.0644 |
| GGCGCCCC | 0.308 |
| ACTGGACG | 0.303 |
| AGTAACTC | -0.155 |
| ATCGTCCA | 0.0357 |
| CAACTGGC | 0.0226 |
| AGGCTGCC | 0.382 |
| GAGGAAGA | 0.171 |
| CGTTGCCA | 0.0696 |
| AAGGGCAC | -0.16 |
| CGGGACCA | 0.00102 |
| TCATCCAA | -0.114 |
| CCACTTCC | 0.305 |
| AGCTGCCT | 0.32 |
| CGACCGAC | 0.0935 |
| GCCGCCAA | 0.125 |
| CCGGGGAA | 0.0357 |
| TAAGCTAA | -0.153 |
| CTTCAGCA | -0.0569 |
| AAGAAGCA | 0.165 |
| GAATCCCC | 0.0893 |

| Sequence | PBM E-score |
| --- | --- |
| ATGGGGTA | -0.128 |
| AACCAGAC | -0.0315 |
| GGAAGGCA | 0.0904 |
| CCCACCAG | 0.0742 |
| ATTTGGAC | 0.166 |
| GCGTTCAC | 0.00885 |
| CCGACATA | 0.0516 |
| AGGTAGTC | 0.072 |
| AGGGTTCG | -0.0648 |
| CAGGCCCG | -0.263 |
| AGTCTAGC | 0.0246 |
| AAAGTGGT | 0.167 |
| ACCATCCT | 0.0586 |
| CGCGTCCA | 0.245 |
| TGGCACCA | 0.321 |
| AAGCAGCA | -0.176 |
| CCAGATTA | 0.233 |
| CTGTCTTC | 0.00215 |
| CACTCCCG | -0.134 |
| GGCCTCCA | 0.172 |
| CGAGCCAA | -0.00353 |
| ATATGAGG | 0.033 |
| GGAGCCCA | 0.349 |
| CAAAGGAA | 0.104 |
| CGCGCCTA | 0.258 |

| Sequence | PBM E-score |
| --- | --- |
| AGTATCTA | -0.103 |
| ATTGGATC | 0.193 |
| TCATTGGA | -0.0473 |
| ACAAGAAG | 0.415 |
| CAGGATCG | 0.154 |
| CGGCACCC | 0.381 |
| GAAGAGAA | 0.0371 |
| CCTTGGCC | -0.327 |
| CGCCATTC | 0.0469 |
| GATGCCAA | 0.351 |
| ACGCAGCA | -0.0163 |
| AGCGCCTA | 0.164 |
| GACTAACC | -0.136 |
| GCTCGACC | 0.00687 |
| CGGCAACA | 0.206 |
| CGGCTACC | 0.0369 |
| ATTTCCAA | 0.0988 |
| TACCGGAA | 0.341 |
| AGTTCCCA | 0.22 |
| AGGATTCG | 0.126 |
| GGGACCCC | 0.00587 |
| AGCGTCAA | 0.0252 |
| ATAATGGG | 0.326 |
| AGGCAGCC | 0.382 |
| CATGGTGC | 0.0809 |

| Sequence | PBM E-score |
| --- | --- |
| ACACGCCG | 0.199 |
| ACCACTAG | 0.267 |
| AGGCATCG | 0.0175 |
| AGTTCCAT | -0.107 |
| ACGAAACG | -0.14 |
| GTTCCTAA | 0.237 |
| CACCGAGA | -0.00934 |
| AGGAATCG | 0.294 |
| ATTAGTGC | -0.00168 |
| AGGAGTCG | -0.069 |
| CGGGATAC | 0.304 |
| AGCTGCCC | 0.217 |
| ATAATTGC | -0.00448 |
| AATGGTGG | -0.00912 |
| AGGCGCAG | 0.157 |
| ACAGCAGT | -0.0218 |
| AGGAAGTG | 0.213 |
| TGAAACAA | 0.0585 |
| GGACGTCC | 0.291 |
| TATGCCAA | -0.104 |
| CATTCCCA | 0.103 |
| AATAGTGG | 0.425 |
| AATTCCAA | 0.308 |
| GCGCCTAC | 0.256 |
| CGCCATAC | 0.127 |

| Sequence | PBM E-score |
| --- | --- |
| GCTACCAA | 0.179 |
| ATCCGGAC | -0.106 |
| ACGGCGCA | -0.265 |
| ACGCCCTA | 0.178 |
| ACGCAGCC | 0.304 |
| CTGGAAGA | 0.0722 |
| CCTGTAGA | 0.283 |
| ATTCAGGG | 0.123 |
| CCGAATCC | 0.133 |
| CGCATCCC | 0.319 |
| GTCGTTGA | -0.219 |
| GGACGCCA | 0.418 |
| CGTCCAAA | 0.33 |
| AGCCCGTG | -0.0206 |
| CAGATAGG | 0.0828 |
| CCGTATAA | 0.195 |
| CTTACCCC | -0.052 |
| GATTCCTA | 0.439 |
| CTGGCAGA | 0.0263 |
| GCCTGTAA | 0.109 |
| AACTGGAA | 0.342 |
| GACATTCA | -0.094 |
| GTGGGAGA | 0.0205 |
| AAGAATCA | 0.142 |
| CTACCGTC | -0.0298 |

| Sequence | PBM E-score |
| --- | --- |
| GCGCATCA | 0.0737 |
| CTGGATTC | 0.361 |
| GGAATTCA | 0.192 |
| TACAAAAA | 0.0752 |
| GTGCCCCA | -0.0431 |
| GCTGATCC | -0.0746 |
| CCGGTATC | 0.288 |
| CCGAACTC | -0.0172 |
| CCGGTATA | 0.191 |
| AGATGCCT | 0.17 |
| GGCTGCCA | 0.418 |
| GCAAAGAA | 0.00261 |
| GACGCTGA | 0.301 |
| ACCGGAAT | 0.185 |
| CAGAAGCC | 0.306 |
| CGGATCCG | 0.212 |
| ACGCTGCA | 0.0243 |
| ATTTTTGG | 0.186 |
| CAGACGCG | 0.136 |
| AGTGGATC | 0.286 |
